# From PubChem BioAssay (EPA / NIEHS)
# Where “and” joins values, the source holds several entries; their conditions need not be identical. Equal values may be shown once. Calls of active or inactive are those of the source. How the source made its calls: active means hit-call score of the fitted dose curve at least 0.9, where 1 is the maximum; inactive means score below 0.9.
# Target: Heat shock factor protein 1 (Homo sapiens) (UniProt Q00613)
# Assay: ATG_HSE_CIS: Attagene CIS-FACTORIAL HepG2 Assay for human Heat Shock Transcription Factor 1 (HSE) (AID 2282953)
# Conditions: HepG2 HSE cis-reporter, Attagene RNA transcription; actives raise or lower the signal
# Experimental: ATG_CIS is a cell-based, multiplexed-readout assay that uses HepG2, a human liver cell line, with measurements taken at 24 hours after chemical dosing in a 24-well plate.ATG_HSE_CIS is one of 52 assay component(s) measured or calculated from the ATG_CIS assay. It is designed to make measurements of mRNA induction, a form of inducible reporter, as detected with fluorescence intensity signals by Reverse transcription polymerase chain reaction (RT-PCR) and Capillary electrophoresis technology.Data from the assay component ATG_HSE_CIS was analyzed into 1 assay endpoint. This assay endpoint, ATG_HSE_CIS, was analyzed with bidirectional fitting relative to DMSO as the negative control and baseline of activity. Using a type of inducible reporter, measures of mRNA for gain or loss-of-signal activity can be used to understand the reporter gene at the transcription factor-level as they relate to the gene HSF1. Furthermore, this assay endpoint can be referred to as a primary readout, because this assay has produced multiple assay endpoints where this one serves a reporter gene function. To generalize the intended target to other relatable targets, this assay endpoint is annotated to the dna binding intended target family, where the subfamily is heat shock protein.
# Human liver HepG2 cells are transiently transfected with multiple reporter transcription units (MRTUs) in 6-well plates using FuGene 6 reagent (Roche; 3 ml FuGene/1 mg DNA). The MRTU constructs are regulated by a cis-regulating element (promoter). […] A major difference between the CIS and TRANS system is that in CIS activities of endogenous TFs are measured, whereas the TRANS assay evaluates changes in activities of exogenous, chimeric NR-Gal4 proteins. […] At the end of 24 hour incubation, total RNA was isolated using TriZol reagent (Invitrogen). The isolated RNA is then reverse-transcribed using oligo(dT) primer and Mo-MLV reverse transcriptase (Invitrogen) with DNAse I (Ambion) treatment for 30 min. The one-tenth of the produced cDNA was amplified by PCR using Taq DNA polymerase (Invitrogen) and two reporter sequence-specific primers. The PCR products were fluorescently labeled by primer extension with 6-arboxyfluorescein (6-FAM) 5'-labeled reporter sequence-specific primer (2 min at 95 C, 20 s at 68 C and 10 min at 72 C) and these products were digested with 5U of HpaI (New England Biolabs) for 2h at 37 C. The fragments were purified using Qiaquick PCR columns (Qiagen), analyzed on an ABI 3130xL genetic analyzer (Applied Biosystems) with peak positions identified by using a set of X-rhodamine (ROX)-labeled MapMarker1000 molecular weight standards (BioVentures). The raw capillary electrophoresis data was processed using Attagraph software (Attagene).
# Chain of Heat shock factor protein 1 (Homo sapiens) (Q00613 whole entry, looked up): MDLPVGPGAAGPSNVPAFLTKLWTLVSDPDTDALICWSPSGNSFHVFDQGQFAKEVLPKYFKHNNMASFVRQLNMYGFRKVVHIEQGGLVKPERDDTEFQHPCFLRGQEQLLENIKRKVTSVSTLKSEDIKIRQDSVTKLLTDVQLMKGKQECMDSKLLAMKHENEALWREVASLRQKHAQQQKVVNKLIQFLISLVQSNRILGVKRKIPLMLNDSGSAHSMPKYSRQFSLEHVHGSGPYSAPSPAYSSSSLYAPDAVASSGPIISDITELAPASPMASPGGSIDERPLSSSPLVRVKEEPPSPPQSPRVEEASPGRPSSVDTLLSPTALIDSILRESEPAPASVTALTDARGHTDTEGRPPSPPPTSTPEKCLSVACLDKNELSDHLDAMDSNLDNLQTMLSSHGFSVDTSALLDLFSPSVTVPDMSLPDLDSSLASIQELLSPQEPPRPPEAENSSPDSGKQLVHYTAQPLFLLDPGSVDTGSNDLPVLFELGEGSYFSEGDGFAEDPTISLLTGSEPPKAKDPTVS
Compound,outcome,AC50
CCCCOC(=O)c1ccccc1C(=O)OCc1ccccc1,inactive,–
C[N+](C)(C)CC1CO1 (stereo not given),inactive,–
Nc1ccc([N+](=O)[O-])cc1,inactive,–
CCCCCCCCCCCCCN1CC(C)OC(C)C1 (stereo not given),inactive,–
CCNS(=O)(=O)C(F)(F)C(F)(F)C(F)(F)C(F)(F)C(F)(F)C(F)(F)C(F)(F)C(F)(F)F,–,130 µM (active) and 218 µM (active) and 80.8 µM (active)
Nc1ccc(Oc2ccc(N)cc2)cc1,inactive,–
Cc1ccc([N+](=O)[O-])cc1,inactive,–
CN(C)c1ccccc1,inactive,–
Clc1ccccc1Cl,inactive,–
CC(C)COC(=O)c1ccccc1C(=O)OCC(C)C,inactive,–
COC(=O)c1ccccc1N,inactive,–
CC(C)(C)C(O)(CCc1ccc(Cl)cc1)Cn1cncn1 (stereo not given),inactive,–
ClC1=C(Cl)C2(Cl)C3C(Cl)C=CC3C1(Cl)C2(Cl)Cl (stereo not given),inactive,–
Cn1cc(-c2ccccc2)c(=O)c(-c2cccc(C(F)(F)F)c2)c1,inactive,–
O=[N+]([O-])c1ccc(Oc2ccc(Cl)cc2Cl)cc1,inactive,–
CCCCCOC(=O)c1ccccc1C(=O)OCCCCC,inactive,–
Cc1cc(N=Nc2ccccc2C)ccc1N,–,53.8 µM (active)
N#CC(Br)(Br)C(N)=O,inactive,–
CC(C)(OOC(C)(C)c1ccccc1)c1ccccc1,inactive,–
CCC[CH2][Sn]([Cl])([CH2]CCC)[CH2]CCC,–,0.667 µM (active)

Compound,outcome,AC50
COc1cc(C=O)cc2c1[C@H](COC(N)=O)[C@]1(OC(C)=O)ON2C[C@H]2[C@@H]1N2C(C)=O,–,8.4 µM (active)
Oc1ccccc1Cl,inactive,–
CCN(CC)CCO,inactive,–
CCCCC(CC)COC(=O)c1ccc(C(=O)OCC(CC)CCCC)c(C(=O)OCC(CC)CCCC)c1 (stereo not given),inactive,–
COP(=S)(OC)SCN1C(=O)c2ccccc2C1=O,inactive,–
N#CC(Br)Br,inactive,–
O=[N+]([O-])C(Br)(CO)CO,–,158 µM (active)
OCCCBr,inactive,–
[O-][Cl+]O,inactive,–
Oc1ccc2ccc3cccc4ccc1c2c34,inactive,–
CNC(=O)Oc1cccc2c1OC(C)(C)C2,inactive,–
c1ccc(N=Nc2ccccc2)cc1,inactive,–
CCCCCCCCn1sccc1=O,–,16.7 µM (active)
Nc1ccc(Cl)cc1N,inactive,–
CCN(CC)N=O,inactive,–
ClCCOCCCl,inactive,–
O=C(O)C1C2CCC(O2)C1C(=O)O (stereo not given),inactive,–
O=P(OCCCl)(OCCCl)OCCCl,inactive,–
CCC(C)c1ccc(O)cc1 (stereo not given),inactive,–
[Cl-].[Cl-].[Hg+2],inactive,–
